# The whole screen tested about 50,000 compounds, of which about 800 (1.6%) showed an effect of 50% or more. Shown is part of a subset that was picked to be rich in strong results.
# Target: Bcl-2-like protein 10 (Homo sapiens) (UniProt Q9HD36)
# Experiment: Phenotype converters, Bcl-B/TR3 peptide binding displacement, primary biochemical FP (AID 1240);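 also: 0% = Bcl-B with tracer peptide and DMSO and 100% = tracer peptide lacking Bcl-B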
# Details: GST-Bcl-B / FITC-TR3 peptide fluorescence polarization; stronger effect = higher value; compound at 3.75 mg/L
# Sequence of Bcl-2-like protein 10 (Homo sapiens) (Q9HD36 whole entry, looked up): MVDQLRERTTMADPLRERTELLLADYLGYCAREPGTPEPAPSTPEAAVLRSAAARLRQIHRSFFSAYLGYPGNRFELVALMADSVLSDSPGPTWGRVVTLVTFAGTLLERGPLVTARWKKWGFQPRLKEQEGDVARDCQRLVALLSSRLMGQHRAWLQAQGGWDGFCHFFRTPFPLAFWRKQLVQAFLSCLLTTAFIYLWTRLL
row,Compound,displacement
1,Cc1cc(C)cc(N2C(=O)NC(=O)/C(=C\c3ccc(N(C)C)cc3)C2=O)c1,127%
2,O=C(CSc1ccccn1)Nc1ccc(F)cc1,-11.4%
3,Clc1ccccc1C=NN1CCN(Cc2ccccc2Cl)CC1,-2.4%
4,CCC(C)NC(=O)C(=O)NCCc1ccccc1 (centres undefined),5.5%
5,Cc1ccc(-c2ccc(C=C3C(=O)NC(=O)NC3=O)o2)c([N+](=O)[O-])c1,1.3%
6,Cc1ccc([N+](=O)[O-])cc1NC(=O)CC1Sc2ccccc2NC1=O (centres undefined),3.4%
7,CCOc1ccc2nc(NC(=O)c3ccccc3O)sc2c1,-1%
8,O=C1OC(c2ccccc2F)=N/C1=C\c1ccc2c(c1)OCO2,80%
9,Cc1ccc(C(=O)COc2cc(OCC(=O)c3ccc(C)cc3)c3c(C)cc(=O)oc3c2)cc1,10%
10,COc1ccc(N2C(=O)/C(=C\c3cc(OC)ccc3OC)SC2=S)cc1,28.3%
11,CC(C)(C)NC(=O)c1cccc(C(=O)Nc2cccc(O)c2)c1,-3.2%
12,Cc1oc2ccc(OC(C)C(=O)O)cc2c1C(=O)O (centres undefined),14.7%
13,Cc1ccccc1N1C(=O)NC(=O)/C(=C/c2cn(CC(=O)Nc3ccccc3)c3ccccc23)C1=O,53.6%
14,N#C/C(=N\Nc1ccccc1F)c1nc(-c2ccccc2)cs1,7.2%
15,CC(C)(C)c1ccc(OCC(O)CS(=O)(=O)Cc2ccc(Cl)cc2)cc1 (centres undefined),8.5%
16,CCOC(=O)C1=C(C)N=c2s/c(=C\c3ccc(C)o3)c(=O)n2C1c1ccc(SC)cc1 (centres undefined),65.3%
17,CCOC(=O)c1ccc(N/C=C/C(=O)c2ccc(Cl)cc2)cc1,59.8%
18,Cc1ccccc1OCCOc1cccc(/C=C2/SC(=S)N(C)C2=O)c1,1.2%
19,CCN1C(=O)c2cccc3c(NC(=O)c4ccc(S(=O)(=O)N5CCOCC5)cc4)ccc1c23,8.7%
20,O=CN1CCN(c2nc(-c3ccccc3)c3cc(Br)ccc3n2)CC1,84.9%
21,NC(=O)c1cc(NC(=O)c2cc3ccccc3cc2O)cc(C(N)=O)c1,-4.2%
22,O=C1NC(=O)N(c2ccc(Cl)cc2)C(=O)/C1=C/c1ccc(-c2ccc(Cl)c(C(=O)O)c2)o1,72.5%

row,Compound,displacement
1,COc1ccc(-c2ccc(/C=C/C(=O)c3ccc(C)cc3)o2)cc1,91.1%
2,COc1ccc(-n2cnc3cc(NS(=O)(=O)c4ccc(C)cc4)ccc32)cc1,-1.2%
3,CS(=O)(=O)N(CC(=O)O)c1ccc(F)cc1,6.7%
4,COc1ccc(/C=C2/SC(=O)N(CNc3ccc(Br)cc3C)C2=O)cc1,4.5%
5,COc1ccccc1CC(=O)Nc1cc(C)ccn1,12.9%
6,CCn1c(O)c(/C=N/N=C/c2ccccc2)c2ccc(C3=NNC(=O)CC3)cc21,119%
7,COc1ccc(-n2nc3cc(C)c(NC(=O)c4ccc(Br)o4)cc3n2)cc1,117%
8,CCc1cc2c(=O)c(-c3nc4ccccc4s3)coc2c(CN2CCOCC2)c1O,1%
9,CCc1c(C)sc(NC(=O)c2cccs2)c1C(=O)OC,3.3%
10,CSc1ccc(/C=c2\sc3nc4ccccc4n3c2=O)cc1,7.3%
11,COC(=O)c1ccc(NC(=O)CC2Sc3ccccc3NC2=O)cc1 (centres undefined),3.1%
12,COc1ccc(-c2csc(/C(C#N)=C/c3sccc3C)n2)cc1OC,181%
13,Cc1cc(=O)oc2c1c(C)nn2-c1ccc(Br)cc1,2.1%
14,COC(=O)c1ccc(C2C(C(=O)OC(C)C)=C(C)N=C3SCCC(=O)N32)cc1 (centres undefined),11.3%
15,O=C(NC(=S)Nc1ccc(Cl)c(-c2nc3ccccc3s2)c1)c1ccco1,5.8%
16,O=C1/C(=C\c2ccc(N3N=C(c4ccccc4)CC3c3ccccc3)cc2)SC(=S)N1C1CCS(=O)(=O)C1 (centres undefined),-14.9%
17,Cc1c(-c2ccc(Cl)cc2)nc2ccccc2c1C(=O)Nc1ccc(F)cc1F,-9.1%
18,CCCCOc1ccccc1NC(=O)C(c1ccccc1)c1ccccc1,-16.9%
19,O=C(O)c1cccc(-c2ccc(C=C3C(=O)c4ccccc4C3=O)o2)c1,-2.7%
20,Cc1cc(NC(=O)CCN2C(=O)/C(=C/c3ccccc3)SC2=S)no1,5.3%
21,O=C(NCCC(c1ccccc1)c1ccccc1)C(F)(F)F,-1.5%
22,COc1ccc(C)cc1NC(=O)c1cccnc1,20.4%

row,Compound,displacement
1,CN(C1CCS(=O)(=O)C1)S(=O)C12CC3CC(CC(C3)C1)C2 (centres undefined),-4.8%
2,CCCSc1nnc2n(-c3ccc(OC)cc3)c(=O)c3c4c(sc3n12)CCCC4,34.9%
3,O=C(Nc1ccc(-c2nc3ncccc3o2)cc1)c1ccc(-c2ccc(Br)cc2)o1,88.1%
4,O=C1C(=Cc2ccc(Sc3ccccc3)o2)C(=O)c2ccccc21,163%
5,C=CCN1C(=O)/C(=C\c2ccc(C(=O)OC)cc2)C(C(=O)OC)=C1C,-14.5%
6,CC(NC(=O)c1cc2cc([N+](=O)[O-])ccc2oc1=O)c1ccccc1 (centres undefined),12.2%
7,Cc1ccc(/C=C(/C#N)c2nc3ccc(C)cc3[nH]2)cc1,4.5%
8,CCn1cc(/C=C2\C(=O)NC(=O)N(c3ccc(Cl)cc3)C2=O)c2ccccc21,-18.6%
9,O=c1/c(=C/c2ccccn2)sc2nc3ccccc3n12,102%
10,COc1cc(C)nc(Nc2nc(C)c3ccc(C)cc3n2)n1,13.2%
11,CCOC(=O)C(CCOCCOc1c(C)cc(Cl)cc1C)C(=O)OCC,-9.7%
12,O=C1N/C(=N\N=C\c2ccccc2F)SC1Cc1ccccc1[N+](=O)[O-] (centres undefined),7.3%
13,Cc1ccc(OCC(=O)N2CCCc3ccccc32)c(C)c1,6%
14,O=C1S/C(=C/c2ccc(-c3ccc([N+](=O)[O-])cc3Cl)o2)C(=O)N1c1ccccc1,47.4%
15,Cc1cccc(-c2nc3ccccc3[nH]2)c1,10.9%
16,O=C(Nc1cccc(-c2nc3ccccc3s2)c1)c1ccc(-c2ccc([N+](=O)[O-])cc2)o1,70%
17,CCn1nnnc1-c1ccc(OC)c(S(=O)(=O)Nc2ccc(Cl)cc2)c1,9.3%
18,Cc1cccc(NC(=O)c2cc3c(ccc4ccccc43)oc2=O)n1,-7%
19,COc1cccc(NC(=O)c2cc(Cl)ccc2Cl)c1,11.1%
20,COc1ccc(/C=C2\SC(N3CCCCCC3)=NC2=O)cc1OC,-1.9%
21,O=C(COc1ccc(Cl)cc1Cl)Nc1ccc2c(c1)OCO2,3.3%
22,COc1ccc2[nH]c3c(c2c1)CCn1c-3nc2scc(-c3ccccc3)c2c1=O,0.2%

row,Compound,displacement
1,Cc1ccnc(NC(=O)COc2ccc(Cl)c(C)c2)c1,1.5%
2,Clc1ccc(OCCCN2CCCCC2)cc1,-10%
3,COc1cc(/C=c2\sc3nc4ccccc4n3c2=O)cc(Cl)c1OCCOc1ccc(Br)cc1,-2.9%
4,Cc1sc(NC(=O)c2ccc(Br)o2)c(C(N)=O)c1C,10%
5,Fc1ccc(-c2noc(-c3ccc(Cl)cc3)n2)cc1,-6.4%
6,Cc1nc(-c2ccccc2)c2c(=O)cc[nH]c2n1,15.4%
7,O=C1C(=O)N(c2nncs2)C(c2ccc(Cl)cc2)/C1=C(\O)c1ccc(F)cc1 (centres undefined),20.8%
8,COc1ccccc1OCCOc1ccc(/C=C2/SC(=S)N(C)C2=O)cc1,3.9%
9,CC(=O)c1ccc(N2CCN(C(=O)c3cccs3)CC2)c(F)c1,-4.6%
10,CCOC(=O)c1ccccc1NC(=O)c1ccc(N(Cc2ccc(Cl)cc2)S(C)(=O)=O)cc1,12.1%
11,CCOC(=O)NC12CC3CC(C1)CC(C(F)(F)F)(C3)C2,3.2%
12,Cc1ccccc1N1C(=O)c2cccc3c(N4CCCCC4)ccc(c23)C1=O,15.9%
13,COc1ccccc1CNC(=O)C/C(C)=N/NC(=O)C(=O)NC(C)C,-14.6%
14,CC(=O)Nc1ccccc1NC(=O)c1ccc(Cl)cc1,11.4%
15,Cc1cc(Cl)ccc1NS(=O)(=O)c1cccc([N+](=O)[O-])c1,-1.2%
16,COc1ccc(/C(O)=C/c2nc3ccccc3oc2=O)cc1,-1.7%
17,COc1ccc(/C=C(\C#N)c2nc3ccccc3[nH]2)cc1OC,11%
18,CC(=O)Oc1cc2ccccc2cc1O,3.9%
19,O=C(/C=C/c1ccccc1)Nc1nc2ccc(Br)cc2s1,15%
20,CCC1=NN2C(=N)/C(=C/c3ccc(-c4ccc([N+](=O)[O-])cc4OC)o3)C(=O)N=C2S1,4.4%
21,O=C1NC(=S)N(c2ccc(Cl)cc2)C(=O)C1=Cc1ccsc1,8.3%
22,COC(=O)CCN1C(=O)/C(=C/c2ccc(OCc3ccc(Cl)cc3)c(OC)c2)SC1=S,24.7%

row,Compound,displacement
1,Cc1cc(NS(=O)(=O)c2ccc(N/C=C/C(=O)c3cccs3)cc2)nc(C)n1,2.1%
2,CCOC(=O)C1=C(C)N=c2s/c(=C\c3ccc4c(c3)OCO4)c(=O)n2C1c1ccc2c(c1)OCO2 (centres undefined),3.5%
3,COc1ccccc1C=C1C(=O)c2ccccc2C1=O,11.5%
4,COc1ccc2c(c1OC)C(=O)OC2Nc1ccccc1Br (centres undefined),-5.8%
5,COc1ccccc1CC(=O)NCc1ccco1,10.3%
6,COC(=O)c1ccc(NC(=O)CC2Nc3ccccc3NC2=O)cc1 (centres undefined),108%
7,Nc1ccc2[nH]nc3c2c1C(=O)c1ccccc1-3,104%
8,Cc1cccc(N2C(=O)NC(=O)/C(=C/c3ccc(-c4ccc(C(=O)O)cc4)o3)C2=O)c1,-58.8%
9,Cc1cc(Cl)ccc1NC(=O)Cc1ccccc1,-10%
10,O=C1CC(N2CCN(Cc3ccccc3)CC2)C(=O)N1c1ccc(Cl)c(Cl)c1 (centres undefined),1.7%
11,Cn1c(CNc2ccc(O)cc2)nc2ccccc21,76.7%
12,COc1ccc(Br)cc1Cn1c(=O)[nH]c2cc(C(F)(F)F)ccc21,-5.6%
13,CCC1=NN2C(=N)/C(=C/c3ccc(-c4ccccc4C(=O)OC)o3)C(=O)N=C2S1,3.5%
14,O=S(=O)(c1ccc2ccccc2c1)N(CC(O)CN1CCOCC1)c1ccccc1 (centres undefined),-0.7%
15,O=C(Nc1nc(-c2ccc(Cl)cc2)cs1)c1ccc(S(=O)(=O)N2CCCCC2)cc1,-9.5%
16,Cc1cc(Br)ccc1NC(=O)c1ccc(C)c([N+](=O)[O-])c1,8.6%
17,Cn1c(=O)cc2c3c(c(N)ccc31)C(=O)c1ccccc1-2,139%
18,COc1ccc(N2C(=O)NC(=O)/C(=C/c3ccc(-c4ccc([N+](=O)[O-])cc4)o3)C2=O)cc1,46.2%
19,O=C(c1ccc(N2CCN(C(=O)c3ccc(F)cc3F)CC2)cc1)c1cccc(F)c1,72.1%
20,O=C(COc1ccccc1Cl)NNC(=O)c1ccccn1,-13%
21,COc1ccc(/C=C2\SC(=S)N(CCCC(=O)Nc3c(C)n(C)n(-c4ccccc4)c3=O)C2=O)cc1,120%

# — PubChem BioAssay AID1240 (Sanford-Burnham Center for Chemical Genomics, 2008)
